In PubChem BioAssay (NCATS) one finds Potency and outcome data, which are given here for 29 compounds.

Values without a mark were called inactive. Results filed as inconclusive are left out. Active and inactive are the calls of the source. Unless noted, the call rests on the fitted dose curve. Some results are limits rather than exact numbers.

For one assay, the target named is Glucocorticoid receptor (Homo sapiens) (UniProt P04150). Briefly: GR-EFC Redistribution (AID 451). Further: potency means the concentration at half of the fitted maximal effect. The following applies: CHO-K1 GR-EFC translocation, beta-gal luminescence, 2 h. A digest of the protocol: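 CHO-K1 cells expressing nuclear EA and GR-ED fragments of b-gal; compounds titrated up to 46 uM final, 2 h at 37 C. GR nuclear translocation read as complemented b-gal luminescence after 1 h RT detection.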
Sequence of Glucocorticoid receptor (Homo sapiens) (P04150 whole entry, looked up, the tested form may be a part): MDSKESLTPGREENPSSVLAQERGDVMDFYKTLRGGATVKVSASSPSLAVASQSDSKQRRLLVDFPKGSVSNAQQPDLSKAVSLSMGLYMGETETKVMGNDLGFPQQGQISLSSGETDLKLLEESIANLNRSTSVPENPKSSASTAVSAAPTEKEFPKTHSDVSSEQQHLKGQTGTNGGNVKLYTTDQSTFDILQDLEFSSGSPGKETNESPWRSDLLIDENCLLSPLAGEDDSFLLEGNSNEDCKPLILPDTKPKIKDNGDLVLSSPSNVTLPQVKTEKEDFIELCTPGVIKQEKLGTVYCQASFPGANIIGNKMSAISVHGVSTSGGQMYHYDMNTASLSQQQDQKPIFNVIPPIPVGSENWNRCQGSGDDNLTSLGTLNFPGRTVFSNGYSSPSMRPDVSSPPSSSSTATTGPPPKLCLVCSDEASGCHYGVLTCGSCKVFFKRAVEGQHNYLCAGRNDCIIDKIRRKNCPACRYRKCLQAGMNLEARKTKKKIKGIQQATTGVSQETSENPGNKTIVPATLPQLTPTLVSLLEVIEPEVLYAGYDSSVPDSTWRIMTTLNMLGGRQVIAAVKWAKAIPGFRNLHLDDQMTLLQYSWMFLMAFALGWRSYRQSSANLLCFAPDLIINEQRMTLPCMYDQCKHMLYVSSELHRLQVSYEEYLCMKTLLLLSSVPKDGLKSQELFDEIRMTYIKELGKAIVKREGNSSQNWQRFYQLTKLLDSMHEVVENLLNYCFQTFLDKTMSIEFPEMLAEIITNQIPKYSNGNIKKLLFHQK
As for `C[C@@H](CO)NC(=O)[C@H]1C=C2c3cccc4[nH]cc(c34)C[C@H]2N(C)C1`, the Potency is more than 46 µM. In the case of `CC1=CC(=O)C2=C(C)C[C@H](O)[C@@H]3[C@@H](OC(=O)[C@H]3C)[C@H]12`, the Potency was more than 46 µM. Regarding `CCN(CC)c1ncnc2c1ncn2[C@@H]1O[C@@H](COP(=O)(O)OP(=O)(O)C(Br)(Br)P(=O)(O)O)[C@H](O)[C@H]1O`, the Potency was more than 46 µM. `COC1=C[C@H]2[C@@H]3Cc4ccc(OC)c(O)c4[C@@]2(CCN3C)CC1=O`: the Potency was more than 46 µM.

On to `O=c1ccc2cc(O[C@@H]3O[C@@H](CO)[C@@H](O)[C@@H](O)[C@H]3O)c(O)cc2o1`, for which the Potency was more than 46 µM. Same read-out and setting: as for `COc1cc2c(cc1O)CCN[C@H]2C`, the figure is more than 46 µM; as for `CCN1C[C@@]2(COC(=O)c3ccccc3N3C(=O)C[C@H](C)C3=O)CC[C@H](OC)[C@@]34[C@@H]5CC6[C@@H](OC)C[C@@](O)([C@H]5[C@H]6OC)C(O)([C@@H]13)[C@@H](OC)[C@H]24`, more than 46 µM.

With `c1cc2c(cc1[C@H]1OC[C@H]3[C@@H]1CO[C@H]3c1ccc3c(c1)OCO3)OCO2`, the Potency is more than 46 µM. Same read-out and setting: as for `OC[C@H]1CCCN2CCCC[C@@H]12`, the figure is more than 46 µM; as for `CC(C)[C@]1(NC(=O)[C@H]2C=C3c4cccc5[nH]cc(c45)C[C@H]3N(C)C2)O[C@@]2(O)[C@H]3CCCN3C(=O)[C@H](Cc3ccccc3)N2C1=O`, more than 46 µM. Take `NC(=O)c1ccc(OC[C@H](O)CN2CC=C(c3ccc(F)cc3)CC2)cc1`: the Potency was more than 46 µM. On the same count and under the same terms, as for `Oc1cc2c(cc1O)[C@H]1c3ccccc3CN[C@H]1CC2`, the figure is more than 46 µM; as for `C[C@H]1C(=O)O[C@H]2CCN3CC=C(COC(=O)[C@](C)(O)[C@@]1(C)O)[C@H]23`, more than 46 µM; as for `C=C(C)[C@H]1[C@H]2OC(=O)[C@@H]1[C@]1(O)C[C@H]3O[C@]34C(=O)O[C@H]2[C@]14C`, more than 46 µM. Still for that read-out and setting: the figure for `CC[C@H]1CN2CC[C@@H]1C[C@@H]2[C@H](O)c1ccnc2ccccc12` is more than 46 µM; for `CCCCCC[C@H]1C(=O)O[C@@H](C)[C@H](NC(=O)c2cccc(NC=O)c2O)C(=O)O[C@@H](C)[C@@H]1OC(=O)CC(C)C` it is more than 46 µM; for `C[C@@]12CCC[C@](C)(C(=O)O)[C@@H]1CCc1ccc(O)cc12` it is more than 46 µM. Same read-out and setting: as for `CO[C@@H](C)[C@](O)(C(=O)OC1=CCN2CC[C@H](O)[C@H]12)C(C)C`, the figure is more than 46 µM; as for `C[C@@H]1CCC/C=C\[C@H]2C[C@H](O)C[C@@H]2[C@H](O)/C=C\C(=O)O1`, more than 46 µM. As to `C[C@@H]1O[C@@H](O[C@H]2C[C@@H](O)[C@]3(CO)[C@@H]4[C@@H](O)C[C@]5(C)[C@H]([C@@H]6COC(=O)C6)CC[C@@]5(O)[C@H]4CC[C@@]3(O)C2)[C@H](O)[C@H](O)[C@@H]1O`, the Potency is more than 46 µM.

For `CC[C@H](CO)NC(=O)[C@H]1C=C2c3cccc4[nH]cc(c34)C[C@H]2N(C)C1`, the Potency was more than 46 µM. Still for that read-out and setting: the figure for `CC(C)(O)[C@H]1[C@H]2OC(=O)[C@@H]1[C@]1(O)C[C@H]3O[C@]34C(=O)O[C@H]2[C@]14C` is more than 46 µM. With `COC[C@H]1OC(=O)c2coc3c2[C@@]1(C)C1=C(C3=O)[C@H]2CCC(=O)[C@@]2(C)C[C@H]1OC(C)=O`, the Potency was more than 46 µM. For the compound `C[C@H]1CC[C@]2(NC1)O[C@@H]1C[C@@H]3[C@@H]4CC=C5C[C@H](O)CC[C@@]5(C)[C@H]4CC[C@@]3(C)[C@H]1[C@@H]2C`, the Potency was more than 46 µM. The same measure, in the same setting: the figure for `C[C@H]1CC[C@@H]2[C@@H](C)C(=O)O[C@H]3O[C@@]4(C)CC[C@@H]1[C@]32OO4` is more than 46 µM; for `COc1cc2c(cc1OC)-c1c(O)c(OC)cc3c1[C@@H](C2)N(C)CC3` it is more than 46 µM.

On to `COc1cc2c(cc1OC)-c1c(OC)c(OC)c(CO)c3c1[C@H](C2)N(C)CC3`, for which the Potency is more than 46 µM.

As for `CC[C@@H]1CN2CC[C@@H]1C[C@H]2[C@@H](O)c1ccnc2ccc(OC)cc12`, the Potency is more than 46 µM. Same read-out and setting: as for `C[C@H]1CCCC=CC2C[C@H](O)C[C@@H]2[C@H](O)/C=C\C(=O)O1` (stereo partly specified), the figure is more than 46 µM.

The next assay deals with Mitogen-activated protein kinase 10 (Mus musculus) (UniProt Q61831). As to the kind of experiment: JNK3 AlphaScreen Assay (AID 530; active means well fitted curve in either direction with a large enough effect, not every such curve was filed as active;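 further: kinase came from lysate of stimulated human HepG2 cells; signal reports phosphorylation of biotinylated GST-cJun 1-79 at Ser73 with 10 µM ATP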). The following applies: JNK3 lysate, c-Jun phosphorylation; series mostly up to 57.1 µM. In a few lines:
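HepG2 lysate (IL-1b/TNFa pre-activated) + biotin-GST-cJun 1-79 + anti-pSer73 cJun; cpd titration, 15 min RT; ATP 10 uM start; Tris pH 7.6, MgCl2, DTT, vanadate; beads in EDTA buffer; AlphaScreen.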
(In general: In Alpha technology, singlet oxygen from a donor bead excites a nearby acceptor bead.)
As to `C[C@@H](CO)NC(=O)[C@H]1C=C2c3cccc4[nH]cc(c34)C[C@H]2N(C)C1`, the compound was classed as inactive.

On to `CC1=CC(=O)C2=C(C)C[C@H](O)[C@@H]3[C@@H](OC(=O)[C@H]3C)[C@H]12`, for which the call was inactive. Turning to `CCN(CC)c1ncnc2c1ncn2[C@@H]1O[C@@H](COP(=O)(O)OP(=O)(O)C(Br)(Br)P(=O)(O)O)[C@H](O)[C@H]1O`, the call was inactive.

On to `COC1=C[C@H]2[C@@H]3Cc4ccc(OC)c(O)c4[C@@]2(CCN3C)CC1=O`, for which the outcome was inactive. Regarding `CCN1C[C@@]2(COC(=O)c3ccccc3N3C(=O)C[C@H](C)C3=O)CC[C@H](OC)[C@@]34[C@@H]5CC6[C@@H](OC)C[C@@](O)([C@H]5[C@H]6OC)C(O)([C@@H]13)[C@@H](OC)[C@H]24`, the call was inactive. Still for that read-out and setting: as for `c1cc2c(cc1[C@H]1OC[C@H]3[C@@H]1CO[C@H]3c1ccc3c(c1)OCO3)OCO2`, the entry is “inactive”; as for `C[C@H]1C(=O)O[C@H]2CCN3CC=C(COC(=O)[C@](C)(O)[C@@]1(C)O)[C@H]23`, “inactive”; as for `CC[C@H]1CN2CC[C@@H]1C[C@@H]2[C@H](O)c1ccnc2ccccc12`, “inactive”. On to `CCCCCC[C@H]1C(=O)O[C@@H](C)[C@H](NC(=O)c2cccc(NC=O)c2O)C(=O)O[C@@H](C)[C@@H]1OC(=O)CC(C)C`, for which the compound was called inactive. As to `C[C@@]12CCC[C@](C)(C(=O)O)[C@@H]1CCc1ccc(O)cc12`, the call was inactive. Turning to `CO[C@@H](C)[C@](O)(C(=O)OC1=CCN2CC[C@H](O)[C@H]12)C(C)C`, the compound was called inactive. Same read-out and setting: as for `C[C@@H]1CCC/C=C\[C@H]2C[C@H](O)C[C@@H]2[C@H](O)/C=C\C(=O)O1`, the entry is “inactive”; as for `CC[C@H](CO)NC(=O)[C@H]1C=C2c3cccc4[nH]cc(c34)C[C@H]2N(C)C1`, “inactive”.

As for `C[C@H]1CC[C@]2(NC1)O[C@@H]1C[C@@H]3[C@@H]4CC=C5C[C@H](O)CC[C@@]5(C)[C@H]4CC[C@@]3(C)[C@H]1[C@@H]2C`, the call was inactive. Still for that read-out and setting: as for `COc1cc2c(cc1OC)-c1c(O)c(OC)cc3c1[C@@H](C2)N(C)CC3`, the entry is “inactive”. On the same count and under the same terms, the entry for `COc1cc2c(cc1OC)-c1c(OC)c(OC)c(CO)c3c1[C@H](C2)N(C)CC3` is “inactive”. On to `C[C@H]1CCCC=CC2C[C@H](O)C[C@@H]2[C@H](O)/C=C\C(=O)O1` (stereo partly specified), for which the compound was called inactive.
